Results from publication PMC5540273 (PLoS ONE, 2017).

System: MARK4
Conditions: concentration: 1 μM,replicates: in singlicate; n = 1
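Also: KINOMEscan kinase panel screen.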

Structure (SMILES) | %Inh [%]
Cl.Cl.Nc1nc(-c2ccc3c(N)n[nH]c3c2)cc(N2CCCC(NC(=O)c3ccccc3)C2)n1 (stereo not drawn) [GSK2286775] | 0
CC(C)Nc1cc(-c2ccc3c(N)n[nH]c3c2)nc(N)n1 [GSK2221681] | 0
COc1ccc(C[C@@H](CN)NC(=O)c2cc(Br)c(-c3ccnc4[nH]ccc34)s2)cc1.Cl.Cl [GSK1389063] | 1
C[C@H]1Oc2cc(cnc2N)-c2c(nn(C)c2C#N)CN(C)C(=O)c2ccc(F)cc21 | 6
Cc1ccc2c(-c3ccncc3)c(-c3ccc(F)cc3)nn2c1.Cl [GW461484] | 0
C=CC(=O)Nc1cc2c(Nc3ccc(F)c(Cl)c3)ncnc2cc1OCCCN1CCOCC1 [GW781483] | 0
CNC(=O)c1ccccc1Sc1ccc2c(/C=C/c3ccccn3)n[nH]c2c1 | 6
C[C@@H](Oc1cc(-c2cnn(C3CCNCC3)c2)cnc1N)c1c(Cl)ccc(F)c1Cl | 26
CCN(CC)CCOc1ccc(Nc2ncc3cc(-c4c(Cl)cccc4Cl)c(=O)n(C)c3n2)cc1 [SB-601273] | 6
CN(C)CCOc1ccc(-c2cc(-c3c[nH]nc3-c3ccccn3)ccn2)cc1 [GW835314] | 38
Cl.Oc1cc(-c2nc(-c3ccccc3)[nH]c2-c2ccncc2)ccc1Cl [SB-386023] | 9
CC(C)N1C(=O)Cc2cc(Nc3ncc(C(F)(F)F)c(NCc4cccc(S(C)(=O)=O)c4)n3)ccc21 | 25
O=C(NCCNc1ccnc(NCc2ccc(F)cc2)n1)c1cc2ccccc2s1 [GSK1379944] | 0
CCn1c(-c2nonc2N)nc2c(C#CC(C)(C)O)nc(OCCN)cc21.Cl.Cl [GSK902056] | 0
NC(=O)c1cc(-c2ccccc2)cc2c(C3CCNCC3)c[nH]c12 [GSK301362] | 5
CCN(CC)CCCCNc1ncc2cc(-c3c(Cl)cccc3Cl)c(NC(=O)NC(C)(C)C)nc2n1 | 2
Nc1nc(Nc2ccccc2)cc(-c2ccc3c(N)n[nH]c3c2)n1 [GSK2225749] | 8
Cc1occc1-c1nc(N)c(OC[C@@H](N)Cc2c[nH]c3ccccc23)cc1-c1cc2c(C)n[nH]c2cn1 [GSK1660450] | 57
Cl.Cl.NC[C@H](CC1CCCCC1)NC(=O)c1cc(Br)c(-c2ccnc3[nH]ccc23)s1 [GSK1581427] | 0
Cc1n[nH]c2ccc(-c3cc(OC[C@@H](N)Cc4ccccc4)cnc3-c3ccoc3)cc12.O=C(O)C(F)(F)F.O=C(O)C(F)(F)F [GSK507358] | 0
C[C@@H]1CCN(C(=O)CC#N)C[C@@H]1N(C)c1ncnc2[nH]ccc12 | 0
O=C(NCCCN1CCOC1=O)c1cnc(NCc2cc(Cl)ccc2Cl)nc1NC1CCCC1 | 5
Cc1cc(C(=O)Nc2ccc(Oc3ccc4nc(NC(=O)C5CC5)cn4n3)cc2)nn1-c1ccccc1 | 44
Cc1ccc(-n2nc(C(C)(C)C)cc2NC(=O)Nc2ccc(OCCN3CCOCC3)c3ccccc23)cc1 [GW839464] | 7
Cc1cc2cn[nH]c2cc1-c1cccc2c(N)c(C(N)=O)nnc12 | 0
Cl.Cl.NC[C@H](Cc1ccc(C(F)(F)F)cc1)NC(=O)c1cc(Br)c(-c2ccnc3[nH]ccc23)s1 [GSK1487252] | 0
CN(C)CC(O)COc1ccc(Nc2nccc(-c3cnn4nc(N5CCOCC5)ccc34)n2)cc1 (stereo not drawn) [GW767488] | 23

System: MAST1
Conditions: concentration: 1 μM,replicates: in singlicate; n = 1

Structure (SMILES) | %Inh [%]
Cl.Cl.Nc1nc(-c2ccc3c(N)n[nH]c3c2)cc(N2CCCC(NC(=O)c3ccccc3)C2)n1 (stereo not drawn) [GSK2286775] | 0
CC(C)Nc1cc(-c2ccc3c(N)n[nH]c3c2)nc(N)n1 [GSK2221681] | 0
COc1ccc(C[C@@H](CN)NC(=O)c2cc(Br)c(-c3ccnc4[nH]ccc34)s2)cc1.Cl.Cl [GSK1389063] | 0
C[C@H]1Oc2cc(cnc2N)-c2c(nn(C)c2C#N)CN(C)C(=O)c2ccc(F)cc21 | 6
Cc1ccc2c(-c3ccncc3)c(-c3ccc(F)cc3)nn2c1.Cl [GW461484] | 6
C=CC(=O)Nc1cc2c(Nc3ccc(F)c(Cl)c3)ncnc2cc1OCCCN1CCOCC1 [GW781483] | 36
CNC(=O)c1ccccc1Sc1ccc2c(/C=C/c3ccccn3)n[nH]c2c1 | 0
C[C@@H](Oc1cc(-c2cnn(C3CCNCC3)c2)cnc1N)c1c(Cl)ccc(F)c1Cl | 0
CCN(CC)CCOc1ccc(Nc2ncc3cc(-c4c(Cl)cccc4Cl)c(=O)n(C)c3n2)cc1 [SB-601273] | 48
CN(C)CCOc1ccc(-c2cc(-c3c[nH]nc3-c3ccccn3)ccn2)cc1 [GW835314] | 5
Cl.Oc1cc(-c2nc(-c3ccccc3)[nH]c2-c2ccncc2)ccc1Cl [SB-386023] | 21
CC(C)N1C(=O)Cc2cc(Nc3ncc(C(F)(F)F)c(NCc4cccc(S(C)(=O)=O)c4)n3)ccc21 | 48
O=C(NCCNc1ccnc(NCc2ccc(F)cc2)n1)c1cc2ccccc2s1 [GSK1379944] | 0
CCn1c(-c2nonc2N)nc2c(C#CC(C)(C)O)nc(OCCN)cc21.Cl.Cl [GSK902056] | 28
NC(=O)c1cc(-c2ccccc2)cc2c(C3CCNCC3)c[nH]c12 [GSK301362] | 0
CCN(CC)CCCCNc1ncc2cc(-c3c(Cl)cccc3Cl)c(NC(=O)NC(C)(C)C)nc2n1 | 13
Nc1nc(Nc2ccccc2)cc(-c2ccc3c(N)n[nH]c3c2)n1 [GSK2225749] | 18
Cc1occc1-c1nc(N)c(OC[C@@H](N)Cc2c[nH]c3ccccc23)cc1-c1cc2c(C)n[nH]c2cn1 [GSK1660450] | 19
Cl.Cl.NC[C@H](CC1CCCCC1)NC(=O)c1cc(Br)c(-c2ccnc3[nH]ccc23)s1 [GSK1581427] | 0
Cc1n[nH]c2ccc(-c3cc(OC[C@@H](N)Cc4ccccc4)cnc3-c3ccoc3)cc12.O=C(O)C(F)(F)F.O=C(O)C(F)(F)F [GSK507358] | 0
C[C@@H]1CCN(C(=O)CC#N)C[C@@H]1N(C)c1ncnc2[nH]ccc12 | 0
O=C(NCCCN1CCOC1=O)c1cnc(NCc2cc(Cl)ccc2Cl)nc1NC1CCCC1 | 19
Cc1cc(C(=O)Nc2ccc(Oc3ccc4nc(NC(=O)C5CC5)cn4n3)cc2)nn1-c1ccccc1 | 16
Cc1ccc(-n2nc(C(C)(C)C)cc2NC(=O)Nc2ccc(OCCN3CCOCC3)c3ccccc23)cc1 [GW839464] | 0
Cc1cc2cn[nH]c2cc1-c1cccc2c(N)c(C(N)=O)nnc12 | 36
Cl.Cl.NC[C@H](Cc1ccc(C(F)(F)F)cc1)NC(=O)c1cc(Br)c(-c2ccnc3[nH]ccc23)s1 [GSK1487252] | 0
CN(C)CC(O)COc1ccc(Nc2nccc(-c3cnn4nc(N5CCOCC5)ccc34)n2)cc1 (stereo not drawn) [GW767488] | 0
